# An excerpt weighted towards active compounds, which were near 32% of everything screened.
# CYP2C19 inhib – blocks human cytochrome P450 2C19. P33261. CYP2C19 Supersomes, luciferin-H EGE luminescence, 30 min. inhibition, % at 5 µM. 96,000 tested, 21% active. AID 778;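 active means CYP2C19 inhibition above a set limit at 5 µM in the primary screen, cut at about 50% in these data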
# Target sequence (P33261 whole entry, looked up): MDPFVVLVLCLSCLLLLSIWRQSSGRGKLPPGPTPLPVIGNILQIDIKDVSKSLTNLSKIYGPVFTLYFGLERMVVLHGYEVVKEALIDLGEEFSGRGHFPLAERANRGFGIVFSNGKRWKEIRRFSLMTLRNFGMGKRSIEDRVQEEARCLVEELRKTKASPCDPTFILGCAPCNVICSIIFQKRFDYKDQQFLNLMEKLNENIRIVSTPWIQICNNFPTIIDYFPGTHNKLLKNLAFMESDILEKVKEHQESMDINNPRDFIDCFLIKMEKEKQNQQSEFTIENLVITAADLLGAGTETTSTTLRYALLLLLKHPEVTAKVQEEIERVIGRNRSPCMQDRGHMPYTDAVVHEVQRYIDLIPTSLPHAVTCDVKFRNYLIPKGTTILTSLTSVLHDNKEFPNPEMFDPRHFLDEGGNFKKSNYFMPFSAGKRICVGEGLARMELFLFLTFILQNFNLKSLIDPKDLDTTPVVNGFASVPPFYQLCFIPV
# PostGolgi yeast – growth inhibition of a yeast mutant, post-Golgi transport screen; post-Golgi transport phenotypic cell assay; inhibition, % at 10 µM; 98,000 tested, 0.9% active;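 further: yeast cells grown in 1536-well plates; yeast grown about 18 h at 30C before absorbance read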
# CYP2C9 activ – activators of human CYP2C9 | recombinant CYP2C9, luciferin-H conversion, luminescence; stronger effect = higher value; factor 1 = untreated enzyme, 0 = blocked | activation factor at 5 µM | 96,000 tested, 1.4% active | P11712;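 active means activation factor of 2 or more for CYP2C9 at a 5 µM dose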
# PostGolgi ctrl – growth of the yeast control strain, post-Golgi counter-screen; inhibition, % at 10 µM; efflux-deficient yeast background strain, growth absorbance A615, 16 h; AID 738; 98,000 tested, 5% active
# CYP2C19 activ – cytochrome P450 2C19 (human) activation. P33261. recombinant CYP2C19, luciferin-H EGE luminescence; stronger effect = higher value; 0 = fully inhibited enzyme, 1 = untreated enzyme. activation factor at 5 µM. 96,000 tested, under 10 active. AID 1025;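 active means activation factor of at least 2 at 5 µM in the primary screen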
# CYP2C9 inhib – blocks human cytochrome P450 2C9 | CYP2C9 Supersomes, luciferin-H conversion, luminescence | inhibition, % at 5 µM | P11712 | 96,000 tested, 20% active | AID 777;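 active means blocking of liver enzyme CYP2C9 beyond about 50% at 5 µM, limit read from the data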
# Numbers stand for hits; i = inactive; nt = no result given. Unless noted, no stated cut-off is given here; in the data, active means inhibition above about 30%; inactive means the rest.
SMILES,CYP2C19 inhib,PostGolgi yeast,CYP2C9 activ,PostGolgi ctrl,CYP2C19 activ,CYP2C9 inhib
Cc1sc2nc(C3CCCCC3)nc(SCC(=O)N3CC(=O)Nc4ccccc43)c2c1C,i,i,i,i,i,85.6
COc1ccc(-n2c(Cc3cccn3C)nnc2SCC(=O)Nc2nc(C)cs2)cc1,i,i,i,i,i,i
Cn1c(N2CCOCC2)c(/C=N/OC(=O)c2ccc(F)cc2)c2ccccc21,i,42,i,34,i,56
COc1ccc(-c2noc(CSc3nnc(Cc4ccccc4)n3-c3cccc(C)c3)n2)cc1OC,98,i,i,i,i,55
O=C(Cc1c(F)cccc1Cl)NCC1CCCO1 (configuration not stated),i,i,i,i,i,i
CSc1ccc(Cn2nnc(C(=O)Nc3ccc(C)c(C)c3)c2N)cc1,i,i,i,i,i,i
CCOC(=O)c1cc(NC(=O)c2ccc(OC)cc2)c(=O)oc1-c1ccccc1,i,i,i,i,i,i
CC(C)CNC(=S)NC1CC2CCCC(C1)N2Cc1ccco1 (configuration not stated),i,i,i,31,i,i
CCCOC(=O)c1ccc(NS(=O)(=O)c2cccs2)cc1,i,i,i,i,i,100.4
O=C(O)c1cccc(NC(=O)c2ccc3c(c2)C(=O)N(CC2CCCO2)C3=O)c1 (configuration not stated),77,i,i,i,i,73
CCCn1nnc(NC(=O)COc2ccc(C3CCCCC3)cc2)n1,62.0,i,i,i,i,89.3
O=C(COC(=O)c1ccc(Br)o1)NCc1cccs1,66.9,i,i,i,i,i
C/C=C(\C)CN1CCN(c2cc(C)ccc2C)CC1,82,i,i,i,i,55
COc1cc(NC(=O)c2c(F)c(F)c(F)c(F)c2F)c(OC)cc1Cl,i,i,i,i,i,i
O=C(C1CCC1)N1CCc2cc(S(=O)(=O)N3CCN(c4ccccn4)CC3)ccc21,i,i,i,i,i,i
Cc1cccc(C)c1NC(=S)NC(=O)CCc1ccccc1,50.2,i,i,i,i,i
CN1CC=C2C(C#N)=C(N)C(C#N)(C#N)[C@H](c3ccoc3)[C@H]2C1,i,i,i,i,i,i
CC(NC(=O)OCc1ccccc1)C(=O)N1CC(O)CC1C(=O)O (configuration not stated),i,i,i,i,i,i
CCn1cc(C(=O)NCCC2=CCCCC2)c(=O)c2cc(S(=O)(=O)N(C)C)ccc21,nt,i,nt,i,nt,nt
COc1ccccc1N(C)S(=O)(=O)c1ccc(C(=O)NC(C)(C)C)cc1,i,i,i,i,i,73
COc1ccc(CCNS(=O)(=O)c2ccc(S(=O)(=O)N3CCCC3)cc2)cc1OC,i,i,i,i,i,57
COC(=O)c1c(NC(=O)c2ccc(C)c(S(=O)(=O)Nc3ccccc3C)c2)sc2c1CCCC2,i,i,i,i,i,59
Cc1ccc(N2C(=O)CSC2c2ccccn2)cc1Cl (configuration not stated),i,i,i,i,i,i
COc1ccc(CCNS(=O)(=O)c2ccc3c(c2)n(C)c(=O)c(=O)n3C)cc1OC,i,i,i,i,i,i
COc1cccc(NC(=O)CSc2nc3ccccc3cc2Cc2ccccc2)c1,94,i,i,i,i,68
SMILES,CYP2C19 inhib,PostGolgi yeast,CYP2C9 activ,PostGolgi ctrl,CYP2C19 activ,CYP2C9 inhib
Cc1ccc(-c2nn3c(C)nnc3c3ccccc23)cc1S(=O)(=O)NCc1ccco1,i,i,i,i,i,i
CCOC(=O)c1ccc(NC(=O)Nc2ccc(F)cc2)cc1,i,i,i,i,i,66
CC(C)=CCCC(C)CN(C)CCc1ccccn1 (configuration not stated),i,i,i,i,i,i
CCCOc1cccc(NC(=O)c2c(-c3ccccc3)noc2C)c1,i,i,i,i,i,i
Cc1ccc(C(=O)NCc2ccc3c(c2)OCO3)cc1N1CCCC1=O,i,i,i,i,i,i
Cc1ccc(N2C(=O)[C@@H]3Cc4ccccc4CN3C2=O)cc1,i,i,i,36,i,i
CC(C)O/C(=N\S(=O)(=O)c1ccc(Cl)cc1)c1ccccc1,95,i,i,i,i,95
COc1ccc(N2CCN(S(=O)(=O)c3ccc(C(=O)NCc4ccco4)cc3)CC2)cc1,nt,i,nt,i,nt,nt
CCCc1[nH]nc2c1C1(CCOC1C)C(C#N)=C(N)O2 (configuration not stated),i,i,i,i,i,i
COc1cccc(CSc2nc3ccccc3cc2C=O)c1,i,33,i,51,i,64
O=C(O)C1CSC(CCc2ccccc2)N1 (configuration not stated),i,i,i,i,i,i
CCCCn1cnc2c(cnn2-c2ccc(Cl)cc2)c1=O,nt,i,nt,i,nt,nt
COc1ccc(O)c(-c2[nH]ncc2C(=O)c2ccccc2)c1,81,i,i,i,i,64
COC(=O)C1=C(C)N(C)C(C)=C(C(=O)OC)C1c1ccncc1,78,i,i,i,i,79
CCc1nc(N2CCCCC2C)c2oc3ccccc3c2n1 (configuration not stated),i,i,i,i,i,i
O=C(Cn1[nH]c(=O)c2ccccc2c1=O)NC1CCCCCC1,i,i,i,i,i,i
COc1ccc(S(=O)(=O)N2CCCC2C(=O)Nc2ccc(C(C)=O)cc2)cc1 (configuration not stated),57,i,i,i,i,i
CCN(C(=O)c1cc2cc(OC)ccc2oc1=O)c1ccccc1,i,i,i,i,i,i
CCCC(=O)Nn1cnc2c(c1=O)C1(CCCC1)Cc1ccccc1-2,i,i,i,i,i,i
O=c1c2cc3c(cc2[nH]c(=S)n1CCN1CCOCC1)OCO3,i,i,i,36,i,i
CCCCN(C)CCNC(=O)Cn1ncc2c(=O)oc3ccc(C)cc3c21,i,i,i,i,i,i
CC(=O)N1c2ccccc2C(=O)C1N1CCCCC1 (configuration not stated),i,i,i,i,i,i
O=C1COc2ccc3ccccc3c2CN1,i,i,i,i,i,i
O=C(N/N=C/C=C/c1ccccc1)c1cccc(Br)c1,i,i,i,i,i,i
Cc1cc(C(C)(C)C)oc1C(=O)N(CC(=O)NC1CCCC1)Cc1ccccc1Cl,i,i,i,31,i,54
SMILES,CYP2C19 inhib,PostGolgi yeast,CYP2C9 activ,PostGolgi ctrl,CYP2C19 activ,CYP2C9 inhib
Cc1ccc(CNC(=O)/C(C#N)=C\c2ccc(N(C)C)cc2)cc1,i,i,i,i,i,i
CC(C)N(C(=O)COc1ccc(Br)cc1Cl)C(C)C,94,i,i,i,i,60
Cc1c2c(nc3c(C(=O)NC4CCCCC4C)cnn13)CCCC2 (configuration not stated),i,i,i,56.3,i,i
Cc1cc(Br)ccc1NC(=O)CN1C(=O)C2C3CC(c4ccccc4)C(C3)C2C1=O (configuration not stated),i,i,i,53,i,68
COc1ccc(C)cc1NC(=O)CN(c1ccccc1F)S(C)(=O)=O,i,i,i,i,i,52
CCOC(=O)c1[nH]c(C)c(C(=O)Nc2cc(OC)ccc2OC)c1C,i,i,2,i,i,i
CCn1c(SCC(=O)OCc2ccccc2)nc2c1c(=O)n(C)c(=O)n2C,i,i,i,i,i,i

# Assay outcomes (PubChem BioAssay)
